# Reference: paper PMC8384837, “Expanding the binding specificity for RNA recognition by a PUF domain”
# Columns and labels:
# Test in all cases: yeast three-hybrid, YBZ-1, SC-Leu-His + 0.5 mM 3-AT, 4 days
# Settings in all cases: tags: N-Gal4 AD-HA kept; label: inside an RPR1-promoter hybrid RNA with tandem MS2 sites; ssRNA
# [1] = target: PUM1 PUF domain R5-KYY (Homo sapiens, UniProt Q14671 828-1176, C1007K;R1008Y;Q1011Y)
# Summary of the method: (§1)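 Pumilio-1 PUF domain libraries, randomized at the three base-contacting residues of each repeat, were co-expressed with matching RNA elements from a centromeric plasmid in strain YBZ-1, which carries a LexA–MS2 coat fusion and a HIS3 reporter. Transformants grew for four days on SC-Leu (input) or on SC-Leu-His + 0.5 mM 3-AT (selection), and the repeat regions were PCR-amplified and Illumina-sequenced. The interaction score is the log change in variant frequency from input to selection. That logarithm is base 2, with a pseudocount of 1 where a variant was absent.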
# [2] = target: PUM1 PUF domain R5-RFE (Homo sapiens, UniProt Q14671 828-1176, C1007R;R1008F;Q1011E)
# Summary of the method: as §1
# [3] = target: PUM1 PUF domain R7-RRF (Homo sapiens, UniProt Q14671 828-1176, S1079R;N1080R;E1083F)
# PUM1 PUF domain R7-RRF, sequence (Q14671 828-1176 S1079R/N1080R/E1083F): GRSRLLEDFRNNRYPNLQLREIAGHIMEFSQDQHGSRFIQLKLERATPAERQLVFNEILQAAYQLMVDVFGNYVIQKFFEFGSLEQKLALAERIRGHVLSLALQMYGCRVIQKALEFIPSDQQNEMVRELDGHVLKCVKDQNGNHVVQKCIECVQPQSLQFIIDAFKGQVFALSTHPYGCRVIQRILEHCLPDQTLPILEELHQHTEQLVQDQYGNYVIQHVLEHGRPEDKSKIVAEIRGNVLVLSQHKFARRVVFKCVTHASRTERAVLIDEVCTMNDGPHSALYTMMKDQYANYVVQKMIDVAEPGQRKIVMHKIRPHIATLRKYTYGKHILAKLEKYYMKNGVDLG
# Summary of the method: as §1
# [4] = target: PUM1 PUF domain R5-DHN (Homo sapiens, UniProt Q14671 828-1176, C1007D;R1008H;Q1011N)
# Summary of the method: as §1
# [5] = target: PUM1 PUF domain R3-EWG (Homo sapiens, UniProt Q14671 828-1176, C935E;R936W;Q939G)
# PUM1 PUF domain R3-EWG, sequence (Q14671 828-1176 C935E/R936W/Q939G): as the sequence (Q14671 828-1176 S1079R/N1080R/E1083F) above, with C108E, R109W, Q112G, R252S, R253N, F256E counted along it
# Summary of the method: as §1
# [6] = target: PUM1 PUF domain R3-IYV (Homo sapiens, UniProt Q14671 828-1176, C935I;R936Y;Q939V)
# Summary of the method: as §1
# [7] = target: PUM1 PUF domain R3-WYR (Homo sapiens, UniProt Q14671 828-1176, C935W;R936Y;Q939R)
# Summary of the method: as §1
# [8] = target: PUM1 PUF domain R2-AWW (Homo sapiens, UniProt Q14671 828-1176, N899A;Y900W;Q903W)
# PUM1 PUF domain R2-AWW, sequence (Q14671 828-1176 N899A/Y900W/Q903W): as the sequence (Q14671 828-1176 S1079R/N1080R/E1083F) above, with N72A, Y73W, Q76W, R252S, R253N, F256E counted along it
# Summary of the method: as §1
# [9] = target: PUM1 PUF domain R4-SPC (Homo sapiens, UniProt Q14671 828-1176, N971S;H972P;Q975C)
# PUM1 PUF domain R4-SPC, sequence (Q14671 828-1176 N971S/H972P/Q975C): as the sequence (Q14671 828-1176 S1079R/N1080R/E1083F) above, with N144S, H145P, Q148C, R252S, R253N, F256E counted along it
# Summary of the method: as §1
# [10] = target: PUM1 PUF domain R4-SPS (Homo sapiens, UniProt Q14671 828-1176, N971S;H972P;Q975S)
# PUM1 PUF domain R4-SPS, sequence (Q14671 828-1176 N971S/H972P/Q975S): as the sequence (Q14671 828-1176 S1079R/N1080R/E1083F) above, with N144S, H145P, Q148S, R252S, R253N, F256E counted along it
# Summary of the method: as §1
# [11] = target: PUM1 PUF domain R4-EYL (Homo sapiens, UniProt Q14671 828-1176, N971E;H972Y;Q975L)
# PUM1 PUF domain R4-EYL, sequence (Q14671 828-1176 N971E/H972Y/Q975L): as the sequence (Q14671 828-1176 S1079R/N1080R/E1083F) above, with N144E, H145Y, Q148L, R252S, R253N, F256E counted along it
# Summary of the method: as §1
# [12] = target: PUM1 PUF domain R1-QTK (Homo sapiens, UniProt Q14671 828-1176, S863Q;R864T;Q867K)
# PUM1 PUF domain R1-QTK, sequence (Q14671 828-1176 S863Q/R864T/Q867K): as the sequence (Q14671 828-1176 S1079R/N1080R/E1083F) above, with S36Q, R37T, Q40K, R252S, R253N, F256E counted along it
# Summary of the method: as §1
# [13] = target: PUM1 PUF domain R1-RFQ (Homo sapiens, UniProt Q14671 828-1176, S863R;R864F)
# PUM1 PUF domain R1-RFQ, sequence (Q14671 828-1176 S863R/R864F): as the sequence (Q14671 828-1176 S1079R/N1080R/E1083F) above, with S36R, R37F, R252S, R253N, F256E counted along it
# Summary of the method: as §1
# [14] = target: PUM1 PUF domain R5-FNG (Homo sapiens, UniProt Q14671 828-1176, C1007F;R1008N;Q1011G)
# PUM1 PUF domain R5-FNG, sequence (Q14671 828-1176 C1007F/R1008N/Q1011G): as the sequence (Q14671 828-1176 S1079R/N1080R/E1083F) above, with C180F, R181N, Q184G, R252S, R253N, F256E counted along it
# Summary of the method: as §1
# [15] = target: PUM1 PUF domain R5-GNW (Homo sapiens, UniProt Q14671 828-1176, C1007G;R1008N;Q1011W)
# PUM1 PUF domain R5-GNW, sequence (Q14671 828-1176 C1007G/R1008N/Q1011W): as the sequence (Q14671 828-1176 S1079R/N1080R/E1083F) above, with C180G, R181N, Q184W, R252S, R253N, F256E counted along it
# Summary of the method: as §1
# [16] = target: PUM1 PUF domain R8-RHR (Homo sapiens, UniProt Q14671 828-1176, N1122R;Y1123H;Q1126R)
# Summary of the method: as §1
# [17] = target: PUM1 PUF domain R8-RMR (Homo sapiens, UniProt Q14671 828-1176, N1122R;Y1123M;Q1126R)
# Summary of the method: as §1
# [18] = target: PUM1 PUF domain R2-RKS (Homo sapiens, UniProt Q14671 828-1176, N899R;Y900K;Q903S)
# PUM1 PUF domain R2-RKS, sequence (Q14671 828-1176 N899R/Y900K/Q903S): as the sequence (Q14671 828-1176 S1079R/N1080R/E1083F) above, with N72R, Y73K, Q76S, R252S, R253N, F256E counted along it
# Summary of the method: as §1
# [19] = target: PUM1 PUF domain R2-RKG (Homo sapiens, UniProt Q14671 828-1176, N899R;Y900K;Q903G)
# PUM1 PUF domain R2-RKG, sequence (Q14671 828-1176 N899R/Y900K/Q903G): as the sequence (Q14671 828-1176 S1079R/N1080R/E1083F) above, with N72R, Y73K, Q76G, R252S, R253N, F256E counted along it
# Summary of the method: as §1
# [20] = target: PUM1 PUF domain R3-VWS (Homo sapiens, UniProt Q14671 828-1176, C935V;R936W;Q939S)
# PUM1 PUF domain R3-VWS, sequence (Q14671 828-1176 C935V/R936W/Q939S): as the sequence (Q14671 828-1176 S1079R/N1080R/E1083F) above, with C108V, R109W, Q112S, R252S, R253N, F256E counted along it
# Summary of the method: as §1
# PUM1 PUF domain R5-KYY, sequence (Q14671 828-1176 C1007K/R1008Y/Q1011Y): as the sequence (Q14671 828-1176 S1079R/N1080R/E1083F) above, with C180K, R181Y, Q184Y, R252S, R253N, F256E counted along it
sequence,measurement,setting,value
GGCUAGAACUAGUGGAUCCCCCGGCGCCCGGCGGCUCGAGCCCGGGUAAGUGUCAAUAGUCUGCAUGCCGCCGGGCGCCAUGCCUGCAGGUCGACUCUAGAAAACAUG,binding signal,[1],3.07 log2 enrichment (interaction score)
same,binding signal,[2],4.53 log2 enrichment (interaction score)
GGCUAGAACUAGUGGAUCCCCCGGCGCCCGGCGGCUCGAGCCCGGGUAAGUCUAAAUAGUCUGCAUGCCGCCGGGCGCCAUGCCUGCAGGUCGACUCUAGAAAACAUG,binding signal,[3],3.82 log2 enrichment (interaction score)
GGCUAGAACUAGUGGAUCCCCCGGCGCCCGGCGGCUCGAGCCCGGGUAAGUGUGAAUAGUCUGCAUGCCGCCGGGCGCCAUGCCUGCAGGUCGACUCUAGAAAACAUG,binding signal,[4],2.35 log2 enrichment (interaction score)
GGCUAGAACUAGUGGAUCCCCCGGCGCCCGGCGGCUCGAGCCCGGGUAAGUGUAAGUAGUCUGCAUGCCGCCGGGCGCCAUGCCUGCAGGUCGACUCUAGAAAACAUG,binding signal,[5],4.81 log2 enrichment (interaction score)
same,binding signal,[6],4.55 log2 enrichment (interaction score)
same,binding signal,[7],2.45 log2 enrichment (interaction score)
GGCUAGAACUAGUGGAUCCCCCGGCGCCCGGCGGCUCGAGCCCGGGUAAGUGUAAAAAGUCUGCAUGCCGCCGGGCGCCAUGCCUGCAGGUCGACUCUAGAAAACAUG,binding signal,[8],7.76 log2 enrichment (interaction score)
GGCUAGAACUAGUGGAUCCCCCGGCGCCCGGCGGCUCGAGCCCGGGUAAGUUUAAAUAGUCUGCAUGCCGCCGGGCGCCAUGCCUGCAGGUCGACUCUAGAAAACAUG,binding signal,[3],4.42 log2 enrichment (interaction score)
GGCUAGAACUAGUGGAUCCCCCGGCGCCCGGCGGCUCGAGCCCGGGUAAGUGUAUAUAGUCUGCAUGCCGCCGGGCGCCAUGCCUGCAGGUCGACUCUAGAAAACAUG,binding signal,[9],2.92 log2 enrichment (interaction score)
same,binding signal,[10],2.82 log2 enrichment (interaction score)
same,binding signal,[11],3.34 log2 enrichment (interaction score)
GGCUAGAACUAGUGGAUCCCCCGGCGCCCGGCGGCUCGAGCCCGGGUAAGUGUAAAUCGUCUGCAUGCCGCCGGGCGCCAUGCCUGCAGGUCGACUCUAGAAAACAUG,binding signal,[12],2.31 log2 enrichment (interaction score)
same,binding signal,[13],5.82 log2 enrichment (interaction score)
GGCUAGAACUAGUGGAUCCCCCGGCGCCCGGCGGCUCGAGCCCGGGUAAGUGUUAAUAGUCUGCAUGCCGCCGGGCGCCAUGCCUGCAGGUCGACUCUAGAAAACAUG,binding signal,[14],3.1 log2 enrichment (interaction score)
same,binding signal,[15],3.72 log2 enrichment (interaction score)
same,binding signal,[1],2.56 log2 enrichment (interaction score)
same,binding signal,[4],2.22 log2 enrichment (interaction score)
GGCUAGAACUAGUGGAUCCCCCGGCGCCCGGCGGCUCGAGCCCGGGUAAGUGUACAUAGUCUGCAUGCCGCCGGGCGCCAUGCCUGCAGGUCGACUCUAGAAAACAUG,binding signal,[10],1.66 log2 enrichment (interaction score)
same,binding signal,[11],1.81 log2 enrichment (interaction score)
GGCUAGAACUAGUGGAUCCCCCGGCGCCCGGCGGCUCGAGCCCGGGUAAGCGUAAAUAGUCUGCAUGCCGCCGGGCGCCAUGCCUGCAGGUCGACUCUAGAAAACAUG,binding signal,[16],6.54 log2 enrichment (interaction score)
same,binding signal,[17],3.05 log2 enrichment (interaction score)
GGCUAGAACUAGUGGAUCCCCCGGCGCCCGGCGGCUCGAGCCCGGGUAAGUGUAAACAGUCUGCAUGCCGCCGGGCGCCAUGCCUGCAGGUCGACUCUAGAAAACAUG,binding signal,[18],0.34 log2 enrichment (interaction score)
GGCUAGAACUAGUGGAUCCCCCGGCGCCCGGCGGCUCGAGCCCGGGUAAGUGUAAUUAGUCUGCAUGCCGCCGGGCGCCAUGCCUGCAGGUCGACUCUAGAAAACAUG,binding signal,[5],3.95 log2 enrichment (interaction score)
same,binding signal,[7],2.58 log2 enrichment (interaction score)
GGCUAGAACUAGUGGAUCCCCCGGCGCCCGGCGGCUCGAGCCCGGGUAAGUGUAAAGAGUCUGCAUGCCGCCGGGCGCCAUGCCUGCAGGUCGACUCUAGAAAACAUG,binding signal,[19],4.62 log2 enrichment (interaction score)
same,binding signal,[8],0.42 log2 enrichment (interaction score)
same,binding signal,[18],4.33 log2 enrichment (interaction score)
GGCUAGAACUAGUGGAUCCCCCGGCGCCCGGCGGCUCGAGCCCGGGUAAGUGUAAAUAGUCUGCAUGCCGCCGGGCGCCAUGCCUGCAGGUCGACUCUAGAAAACAUG,binding signal,[20],2.46 log2 enrichment (interaction score)
same,binding signal,[5],3.61 log2 enrichment (interaction score)
same,binding signal,[9],3.42 log2 enrichment (interaction score)
same,binding signal,[10],3.74 log2 enrichment (interaction score)
same,binding signal,[1],1.63 log2 enrichment (interaction score)
same,binding signal,[11],4.64 log2 enrichment (interaction score)
same,binding signal,[6],2.65 log2 enrichment (interaction score)
same,binding signal,[16],5.61 log2 enrichment (interaction score)
same,binding signal,[17],1.55 log2 enrichment (interaction score)
same,binding signal,[4],3.41 log2 enrichment (interaction score)
